Measurements published in PubChem BioAssay (NCATS).
Inconclusive results are not listed. The source made the active and inactive calls. Unless noted, calls come from the whole dose curve.

How the values were obtained:
[1] = target: Bile acid receptor (Homo sapiens) (UniProt Q96RI1); assay: qHTS assay for small molecule agonists of farnesoid X receptor signaling (AID 588527); details: HEK293T FXR-UAS-bla, beta-lactamase ratio, 16 h; activation: stronger effect = higher value;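 note: series mostly up to about 77 µM; 0% = vehicle basal and 100% = reference agonist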
Procedure, shortened: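 Agonist-mode beta-lactamase reporter in GeneBLAzer FXR-UAS-bla HEK293T cells, titration up to 92 uM, 16 h exposure at 37 C, CCF4 fluorescence. Response scaled to DMSO (0%) and 100 uM chenodeoxycholic acid (100%), then Hill-fitted for EC50 and efficacy.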

[2] = target: Glucocorticoid receptor (Homo sapiens) (UniProt P04150); assay: qHTS assay for small molecule agonists of glucocorticoid receptor signaling (AID 588532; active = well fitted curve in the direction sought with a large enough effect in the signal ratio, with a control signal flat; the % refers to the signal ratio;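 note: 100% = dexamethasone at 0.1 µM and 0% = DMSO only wells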); details: HeLa MMTV-bla, beta-lactamase ratio, agonist, 18 h; activation: stronger effect = higher value, percent of dexamethasone control, DMSO zero
Procedure, shortened: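 MMTV-bla HeLa beta-lactamase reporter cells in 1% charcoal/dextran FBS medium, compounds up to 92 uM for 18 h at 37 C, CCF4 readout; normalized to 0.1 uM dexamethasone (100%), EC50 and efficacy from Hill fits.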

[3] = target: Peroxisome proliferator-activated receptor delta (Homo sapiens) (UniProt Q03181); assay: qHTS assay for small molecule agonists of peroxisome proliferator-activated receptor delta signaling (AID 588534);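 note: 0% = DMSO basal wells and 100% = positive control agonist at 10 µM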
Procedure, shortened: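 Cells carrying a PPAR-delta beta-lactamase reporter were treated with compounds for 18 h at 37 °C in agonist mode. CCF4 fluorescence was read after 2 h; EC50 and efficacy from Hill fits.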

[4] = qHTS assay for small molecule antagonists of peroxisome proliferator-activated receptor delta signaling (AID 588535; active = well fitted inhibition curve with a large enough effect in the signal ratio, with a control signal flat, not every such curve was filed as active; the % refers to the signal ratio;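 for max response: cells co-treated with a PPAR-delta agonist as stimulator during compound exposure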); details: HEK293T PPARd-UAS-bla, beta-lactamase FRET ratio, 18 h; 460 nm channel
Procedure, shortened: (§1)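 Antagonist-mode beta-lactamase reporter (GeneBLAzer PPAR-delta-UAS-bla) in HEK293T cells, 2% charcoal/dextran FBS, 4000 cells/well. Compound titrations, 18 h at 37 C; CCF4 ratio read, IC50 and efficacy from Hill fits.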

[5] = target: Peroxisome proliferator-activated receptor delta (Homo sapiens) (UniProt Q03181); assay: as above
Procedure, shortened: as §1

[6] = target: Peroxisome proliferator-activated receptor gamma (Homo sapiens) (UniProt P37231); assay: qHTS assay for small molecule agonists of peroxisome proliferator-activated receptor gamma signaling (AID 588536; active = well fitted curve in the direction sought with a large enough effect in the signal ratio, with a control signal flat, not every such curve was filed as active; the % refers to the signal ratio;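 note: 0% = DMSO basal wells and 100% = rosiglitazone at 2 µM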)
Procedure, shortened: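 Ratiometric blue/green fluorescence (405 nm excitation; 460 and 530 nm emission) from CCF4-loaded HEK293 reporter cells serves as signal. Exposure to test compounds lasts 16 h at 37 C in medium containing 1% charcoal/dextran-treated serum.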

[7] = target: Vitamin D3 receptor (Homo sapiens) (UniProt P11473); assay: qHTS assay for small molecule antagonists of vitamin D receptor signaling (AID 588541);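 note: receptor activated by calcitriol during compound treatment; series mostly up to about 77 µM; % is set by controls: 0 for no effect and ±100 for the full control effect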
Procedure, shortened: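 VDR-UAS-bla HEK293T cells in 2% charcoal-stripped FBS were stimulated with 1-alpha,25-dihydroxyvitamin D3 (3 nM final) plus compound for 16 h at 37 C. The beta-lactamase CCF4 readout was normalized to 50 nM agonist and DMSO, and Hill fits gave IC50.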

[8] = target: Vitamin D3 receptor (Homo sapiens) (UniProt P11473); assay: qHTS assay for small molecule agonists of vitamin D receptor signaling (AID 588543);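 note: 0% = DMSO basal and 100% = reference agonist control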
Procedure, shortened: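 β-lactamase reporter, VDR-UAS-bla HEK293T, agonist mode. Cells plated 5 h at 37 °C, compound titration 16 h at 37 °C, CCF4 dye 2 h RT, ratio 460/530 nm. Hill fit → EC50, efficacy vs 50 nM 1α,25-(OH)2D3.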

[9] = target: Thyroid hormone receptor beta (Homo sapiens) (UniProt P10828); assay: qHTS assay for small molecule agonists of thyroid hormone receptor beta signaling (AID 588545)
Procedure, shortened: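 Agonist activity was read as beta-lactamase CCF4 fluorescence (405 ex, 460/530 em), scaled between DMSO (0%) and 10 nM T3 (100%), then Hill-fitted for EC50 and efficacy. HEK 293 TR-UAS-bla cells in 2% charcoal/dextran FBS medium were exposed 18 h at 37 C.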

[10] = qHTS assay for small molecule antagonists of retinoid X receptor alpha signaling (AID 588546; active = well fitted inhibition curve with a large enough effect in the signal ratio, with a control signal flat, not every such curve was filed as active; the % refers to the signal ratio; note: potency is the fitted concentration of half-maximal effect;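 for max response: cells stimulated with 9-cis-retinoic acid as agonist; % is set by controls: 0 for no effect and ±100 for the full control effect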); details: HEK293T RXRa-UAS-bla, beta-lactamase ratio, antagonist mode; measured here: W530 green channel, cytotoxicity proxy
Procedure, shortened: (§2)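 Beta-lactamase reporter inhibition, read as CCF4 fluorescence ratio (ex 405, em 460/530 nm) after 2 h at RT. HEK293T UAS-bla cells, 2500/well, were stimulated with 9-cis-RA at 500 or 100 nM final alongside test compound for 18 h at 37 C.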

[11] = target: Retinoic acid receptor RXR-alpha (Homo sapiens) (UniProt P19793); assay: as above; details: HEK293T RXRa-UAS-bla, beta-lactamase ratio, antagonist mode
Procedure, shortened: as §2

[12] = qHTS assay for small molecule activators of the p53 signaling pathway (AID 651743; active = well fitted activation curve with a large enough effect in the signal ratio, not every such curve was filed as active; the % refers to the signal ratio; note: series mostly up to about 92 µM; % of control where 0% means no effect); details: HCT-116 p53RE-bla, beta-lactamase FRET ratio, 16 h; activation: stronger effect = higher value
Procedure, shortened: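 p53RE-bla HCT-116 cells carrying a beta-lactamase reporter under p53 response elements were exposed to compounds for 16 hours at 37 C. Reporter activity read as fluorescence after 2 hours at room temperature with LiveBLAzer B/G FRET substrate.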

[13] = qHTS assay for small molecule activators of the nuclear factor-kappa B (NF-kB) signaling pathway (AID 651749; active = well fitted activation curve with a large enough effect in the signal ratio; the % refers to the signal ratio; note: series mostly up to about 77 µM; % of control where 0% means no effect); details: NF-kB-bla ME-180 cells, beta-lactamase FRET ratio, 16 h; activation: stronger effect = higher value
Procedure, shortened: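 NF-kB-bla ME-180 cells carrying a beta-lactamase reporter under an NF-kB response element, 2,000 cells/well, exposed to compound for 16 hr at 37C; FRET-based beta-lactamase fluorescence read-out of pathway activation.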

[14] = qHTS assay for environmental chemicals that activate the Aryl hydrocarbon Receptor (AhR) signaling pathway (AID 651777; active = well fitted curve in the direction sought with a large enough effect; an effect the other way counts as inactive or inconclusive; note: % of control where 0% means no effect; nearly all actives have a fitted effect of over 15% in size); details: 1A2-DRE human hepatoma cells, luciferase, 24 h; activation: stronger effect = higher value
Procedure, shortened: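 Luminescence (One-Glo, 30 min, room temperature) reports AhR-driven luciferase in stably transfected human hepatoma cells bearing DRE and CYP1A2 promoter. Cells (1,200/well) were treated with compound for 24 hr at 37 C in qHTS format.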

[15] = target: Peroxisome proliferator-activated receptor alpha (Homo sapiens) (UniProt Q07869); assay: qHTS assay for small molecule agonists of the peroxisome proliferator-activated receptor alpha (PPARalpha) signaling pathway (AID 651778; active = well fitted curve in the direction sought with a large enough effect; an effect the other way counts as inactive or inconclusive; note: % of control where 0% means no effect); details: PathHunter PPARalpha complementation, chemiluminescence, 6 h; max response: stronger effect = higher value
Procedure, shortened: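 Enzyme-fragment complementation assay in which ligand-bound PPARalpha translocates and forms an active enzyme that generates chemiluminescence. Cells were plated overnight, exposed to compound for 6 hr at 37 C, and then given detection reagent for 60 min at room temperature.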

[16] = qHTS assay for small molecule agonists of the antioxidant response element (ARE) signaling pathway measured by Nrf2-dependant transcriptional activity (AID 720636; active = well fitted curve in the direction sought with a large enough effect in the repeat runs; an effect the other way counts as inactive or inconclusive; note: % of control where 0% means no effect)
Procedure, shortened: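 Nrf2-dependent transcription read as ONE-Glo luciferase signal from ARE-luc HepG2 reporter cells after 16 hr compound treatment at 37 C, 5% CO2, in assay medium with 1% dialyzed FBS.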

[17] = qHTS assay for small molecule agonists of the antioxidant response element (ARE) signaling pathway measured by Nrf2-dependant transcriptional activity - cell viability counter screen (AID 720653; active = well fitted curve in the direction sought with a large enough effect in the repeat runs; an effect the other way counts as inactive or inconclusive; note: % is set by controls: 0 for no effect and ±100 for the full control effect); details: ARE-bla HepG2 viability, CellTiter-Glo ATP luminescence, 16 h; max response: stronger effect = lower value
Procedure, shortened: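 ARE-bla HepG2 cells treated with compounds for 16 h at 37C; this counter screen measures viability as intracellular ATP by CellTiter-Glo luminescence after 30 min at room temperature.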

[18] = qHTS assay for cell viability of the p53RE-bla HCT-116 cell line (AID 743292; active = well fitted curve in the direction sought with a large enough effect; an effect the other way counts as inactive or inconclusive; note: % is set by controls: 0 for no effect and ±100 for the full control effect; nearly all actives have a fitted effect of over 55% in size)
Procedure, shortened: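 ATP-based luminescent viability (CellTiter-Glo, 30 min RT) after 16 h compound treatment at 37 C of p53RE-bla HCT-116 cells, seeded at 4,000 cells/well and rested 5 h before dosing.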

[19] = qHTS assay for small molecule agonists of the antioxidant response element (ARE) signaling pathway (AID 651741; active = well fitted activation curve with a large enough effect in the signal ratio; the % refers to the signal ratio; note: potency is the fitted concentration of half-maximal effect)
Procedure, shortened: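 CellSensor ARE-bla HepG2 cells (2,000/well) carrying ARE-driven beta-lactamase, exposed 16 h at 37 C. LiveBLAzer B/G FRET substrate added for 2 h at room temperature; fluorescence intensity read.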

[20] = qHTS assay for small molecule activators of the human pregnane X receptor (PXR) signaling pathway (AID 720659; call rule not given here; note: 0% is about no effect)

Chain of Peroxisome proliferator-activated receptor delta (Homo sapiens) (Q03181 whole entry, looked up): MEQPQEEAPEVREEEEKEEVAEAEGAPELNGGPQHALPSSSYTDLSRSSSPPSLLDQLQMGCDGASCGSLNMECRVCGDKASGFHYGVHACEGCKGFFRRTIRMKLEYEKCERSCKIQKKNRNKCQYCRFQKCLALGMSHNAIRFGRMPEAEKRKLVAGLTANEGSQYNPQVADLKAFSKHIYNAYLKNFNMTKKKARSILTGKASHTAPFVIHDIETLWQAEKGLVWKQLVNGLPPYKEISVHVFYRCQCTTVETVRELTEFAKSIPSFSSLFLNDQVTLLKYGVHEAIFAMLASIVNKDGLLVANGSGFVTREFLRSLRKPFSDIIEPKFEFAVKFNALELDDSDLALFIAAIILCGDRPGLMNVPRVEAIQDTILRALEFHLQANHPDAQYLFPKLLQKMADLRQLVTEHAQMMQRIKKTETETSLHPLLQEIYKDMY
Chain of Bile acid receptor (Homo sapiens) (Q96RI1 whole entry, looked up): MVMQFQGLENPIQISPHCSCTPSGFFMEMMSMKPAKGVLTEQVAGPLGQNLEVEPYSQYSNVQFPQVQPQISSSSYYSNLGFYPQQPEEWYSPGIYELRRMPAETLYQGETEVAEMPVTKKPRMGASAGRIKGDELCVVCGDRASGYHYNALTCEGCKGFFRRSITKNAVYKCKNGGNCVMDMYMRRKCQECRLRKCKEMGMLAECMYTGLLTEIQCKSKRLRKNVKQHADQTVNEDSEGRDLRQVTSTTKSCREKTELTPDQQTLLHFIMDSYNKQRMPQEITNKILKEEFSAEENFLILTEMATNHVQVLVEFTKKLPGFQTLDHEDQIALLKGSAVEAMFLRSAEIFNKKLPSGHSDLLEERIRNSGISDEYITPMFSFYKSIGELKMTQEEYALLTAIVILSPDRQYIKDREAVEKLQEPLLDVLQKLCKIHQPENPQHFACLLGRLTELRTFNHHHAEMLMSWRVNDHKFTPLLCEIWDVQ
Chain of Glucocorticoid receptor (Homo sapiens) (P04150 whole entry, looked up): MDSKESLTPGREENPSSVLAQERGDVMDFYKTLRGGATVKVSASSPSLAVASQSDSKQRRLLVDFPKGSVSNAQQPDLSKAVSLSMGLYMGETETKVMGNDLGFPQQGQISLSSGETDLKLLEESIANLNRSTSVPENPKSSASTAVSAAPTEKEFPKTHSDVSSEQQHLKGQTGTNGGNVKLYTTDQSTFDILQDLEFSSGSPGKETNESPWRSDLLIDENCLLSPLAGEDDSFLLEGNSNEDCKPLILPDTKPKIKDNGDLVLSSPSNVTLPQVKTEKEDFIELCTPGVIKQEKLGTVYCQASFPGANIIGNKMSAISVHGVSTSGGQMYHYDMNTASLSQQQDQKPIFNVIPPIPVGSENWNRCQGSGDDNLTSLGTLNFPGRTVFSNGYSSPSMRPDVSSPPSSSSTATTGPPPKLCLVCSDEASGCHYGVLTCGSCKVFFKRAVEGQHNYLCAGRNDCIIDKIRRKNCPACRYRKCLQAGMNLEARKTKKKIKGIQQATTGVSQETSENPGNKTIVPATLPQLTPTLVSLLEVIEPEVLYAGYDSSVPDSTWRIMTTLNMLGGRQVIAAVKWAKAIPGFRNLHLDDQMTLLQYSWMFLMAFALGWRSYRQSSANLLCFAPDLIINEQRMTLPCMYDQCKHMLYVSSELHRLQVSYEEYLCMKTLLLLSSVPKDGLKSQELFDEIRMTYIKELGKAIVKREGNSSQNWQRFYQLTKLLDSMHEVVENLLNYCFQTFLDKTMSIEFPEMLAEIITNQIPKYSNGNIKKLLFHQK
Chain of Vitamin D3 receptor (Homo sapiens) (P11473 whole entry, looked up): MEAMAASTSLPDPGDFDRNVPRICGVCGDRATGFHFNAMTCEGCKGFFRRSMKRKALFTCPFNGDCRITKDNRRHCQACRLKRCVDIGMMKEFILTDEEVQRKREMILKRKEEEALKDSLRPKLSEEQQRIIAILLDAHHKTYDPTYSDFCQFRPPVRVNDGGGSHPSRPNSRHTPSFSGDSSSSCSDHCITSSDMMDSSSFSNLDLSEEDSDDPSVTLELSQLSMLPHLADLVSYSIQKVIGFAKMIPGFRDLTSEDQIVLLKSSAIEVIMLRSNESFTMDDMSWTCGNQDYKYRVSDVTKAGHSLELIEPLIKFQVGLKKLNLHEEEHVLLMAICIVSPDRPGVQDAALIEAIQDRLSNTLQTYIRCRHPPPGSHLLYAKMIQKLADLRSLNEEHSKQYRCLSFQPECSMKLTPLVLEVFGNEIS
Chain of Peroxisome proliferator-activated receptor alpha (Homo sapiens) (Q07869 whole entry, looked up, the tested form may be a part): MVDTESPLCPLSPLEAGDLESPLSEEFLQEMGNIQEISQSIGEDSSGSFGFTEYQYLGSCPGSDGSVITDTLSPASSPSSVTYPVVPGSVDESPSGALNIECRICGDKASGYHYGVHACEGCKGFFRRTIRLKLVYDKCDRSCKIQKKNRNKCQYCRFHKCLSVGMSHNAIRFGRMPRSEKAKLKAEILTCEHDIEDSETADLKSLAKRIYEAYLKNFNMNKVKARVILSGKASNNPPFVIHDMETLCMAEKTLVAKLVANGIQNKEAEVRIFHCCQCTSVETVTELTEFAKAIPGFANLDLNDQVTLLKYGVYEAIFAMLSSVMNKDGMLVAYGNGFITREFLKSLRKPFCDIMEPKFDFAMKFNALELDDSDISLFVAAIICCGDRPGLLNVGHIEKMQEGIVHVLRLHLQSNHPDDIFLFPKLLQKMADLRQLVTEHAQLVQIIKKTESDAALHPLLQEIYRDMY
Chain of Thyroid hormone receptor beta (Homo sapiens) (P10828 whole entry, looked up): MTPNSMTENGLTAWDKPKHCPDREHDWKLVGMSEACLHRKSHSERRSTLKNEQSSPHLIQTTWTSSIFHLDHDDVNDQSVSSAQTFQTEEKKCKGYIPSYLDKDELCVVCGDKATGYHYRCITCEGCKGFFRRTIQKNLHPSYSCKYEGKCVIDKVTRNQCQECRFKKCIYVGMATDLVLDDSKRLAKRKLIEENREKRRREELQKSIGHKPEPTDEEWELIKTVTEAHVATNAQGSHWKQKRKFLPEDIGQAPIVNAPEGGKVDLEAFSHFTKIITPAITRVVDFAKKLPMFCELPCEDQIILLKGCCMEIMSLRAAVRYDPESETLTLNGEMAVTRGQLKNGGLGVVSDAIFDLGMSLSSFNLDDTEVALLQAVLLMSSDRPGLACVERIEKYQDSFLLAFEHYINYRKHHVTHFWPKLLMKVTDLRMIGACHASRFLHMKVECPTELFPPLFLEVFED
Chain of Retinoic acid receptor RXR-alpha (Homo sapiens) (P19793 whole entry, looked up): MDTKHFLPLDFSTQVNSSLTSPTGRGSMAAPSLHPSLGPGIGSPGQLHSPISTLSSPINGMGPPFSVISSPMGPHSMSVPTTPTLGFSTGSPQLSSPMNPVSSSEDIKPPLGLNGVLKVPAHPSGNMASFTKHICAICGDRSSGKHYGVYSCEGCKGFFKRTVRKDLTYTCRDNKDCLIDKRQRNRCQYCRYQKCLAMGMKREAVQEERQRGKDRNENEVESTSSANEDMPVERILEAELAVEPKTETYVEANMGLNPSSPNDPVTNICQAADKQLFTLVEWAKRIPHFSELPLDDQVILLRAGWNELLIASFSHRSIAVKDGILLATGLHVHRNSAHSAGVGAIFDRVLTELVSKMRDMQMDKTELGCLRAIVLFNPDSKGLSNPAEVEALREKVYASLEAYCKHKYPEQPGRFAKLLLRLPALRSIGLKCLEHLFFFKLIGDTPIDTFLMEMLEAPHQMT
Chain of Peroxisome proliferator-activated receptor gamma (Homo sapiens) (P37231 whole entry, looked up): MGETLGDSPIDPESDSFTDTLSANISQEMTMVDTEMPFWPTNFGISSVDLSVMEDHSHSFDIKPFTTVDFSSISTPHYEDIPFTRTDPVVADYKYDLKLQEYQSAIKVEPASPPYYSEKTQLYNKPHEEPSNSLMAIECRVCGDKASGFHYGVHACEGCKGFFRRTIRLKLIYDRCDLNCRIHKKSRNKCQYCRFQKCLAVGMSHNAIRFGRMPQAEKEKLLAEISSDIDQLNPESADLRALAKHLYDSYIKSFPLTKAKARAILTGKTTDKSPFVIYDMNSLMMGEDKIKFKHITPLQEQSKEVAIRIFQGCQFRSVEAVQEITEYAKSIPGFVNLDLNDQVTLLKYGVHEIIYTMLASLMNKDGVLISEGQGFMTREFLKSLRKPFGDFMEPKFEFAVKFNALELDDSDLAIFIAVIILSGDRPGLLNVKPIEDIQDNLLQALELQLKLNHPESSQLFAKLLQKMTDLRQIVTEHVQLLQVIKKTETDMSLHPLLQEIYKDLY

CCOP(=S)(OCC)SCn1nnc2ccccc2c1=O
active: Potency [11] 39.8 µM
30.8%: max response [10]
inactive: activation [1] 3.29% | activation [2] 9.79% | outcome [3] | Potency [5] | Potency [6] | Potency [7] | outcome [8] | Potency [9] | activation [12] 2.43% | activation [13] -3.08% | activation [14] 6.1% | max response [15] -0.264% | Potency [16] | max response [17] -19.9% | Potency [18]
7.16%: max response [4]

O=[N+]([O-])c1ccc(O)cc1C(F)(F)F
inactive: activation [1] -0.0736%

O=P(O)(O)O
inactive: activation [1] 0.993%

CCC(C)(C)OC
inactive: activation [1] 0.74% | outcome [3]

CC(C)(C)c1ccc(CSc2cnn(C(C)(C)C)c(=O)c2Cl)cc1
inactive: activation [1] 6.79% | activation [2] -0.474% | activation [14] -3.11% | max response [15] -6% | Potency [16] | Potency [18] | outcome [20]
active: Potency [19] 0.0969 µM

C1=C/CC/C=C/CC/C=C/CC/1
inactive: activation [1] -1.27% | outcome [3]
